Source: PubChem
Cav32 inh: Cav3.2 calcium influx blockers – cell-based, Fluo-4 calcium fluorescence, FDSS, MLSMR library, primary screen | B-score at 10 µM | Cav3.2-expressing cells; active compounds read low | actives 4% (n = 100,000);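 active means single-dose well whose peak fluorescence ratio is a statistical outlier from its plate by either plate-standardised score or position-corrected B-score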
CYP2C9 inhib: blockers of cytochrome P450 2C9 activity – biochemical, luminescence, ADME assay, primary screen. CYP2C9 Supersomes, luciferin-H conversion. actives 20% (n = 96,000). P11712. inhibition, % at 5 µM. AID 777, 2007;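 active means blocking of liver enzyme CYP2C9 beyond about 50% at 5 µM, limit read from the data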
CYP2C19 act: human CYP2C19 activators, primary screen, biochemical, luminescence | Cytochrome P450 2C19 (Homo sapiens), P33261 | recombinant CYP2C19, luciferin-H EGE luminescence; active compounds read high; 0 = fully inhibited enzyme, 1 = untreated enzyme | activation factor at 5 µM | 96,000 tested, under 10 active | AID 1025, 2008;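 active means activation factor of at least 2 at 5 µM in the primary screen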;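 further: 0 = wells with 2.5 mM tranylcypromine and 1 = vehicle-only wells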
Target sequence (P33261 whole entry, looked up): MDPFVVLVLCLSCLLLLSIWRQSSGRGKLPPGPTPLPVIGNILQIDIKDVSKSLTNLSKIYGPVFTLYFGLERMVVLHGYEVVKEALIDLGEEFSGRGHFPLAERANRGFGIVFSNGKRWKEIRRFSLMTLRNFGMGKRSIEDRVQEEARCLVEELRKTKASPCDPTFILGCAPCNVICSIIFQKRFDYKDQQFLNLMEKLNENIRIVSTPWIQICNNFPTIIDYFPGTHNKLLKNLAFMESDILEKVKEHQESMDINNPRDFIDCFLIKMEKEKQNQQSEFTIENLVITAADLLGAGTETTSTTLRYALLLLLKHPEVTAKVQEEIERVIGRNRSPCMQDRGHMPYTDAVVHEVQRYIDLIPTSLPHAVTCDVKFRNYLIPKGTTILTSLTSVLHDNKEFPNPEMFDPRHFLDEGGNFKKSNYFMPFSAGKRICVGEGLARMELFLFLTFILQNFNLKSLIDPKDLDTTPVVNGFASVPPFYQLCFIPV
CYP2C19 inh: blockers of cytochrome P450 2C19 activity – biochemical, luminescence, ADME assay, primary screen. actives 21% (n = 96,000). CYP2C19 Supersomes, luciferin-H EGE luminescence, 30 min. AID 778, 2007. P33261. inhibition, % at 5 µM;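 active means CYP2C19 inhibition above a set limit at 5 µM in the primary screen, cut at about 50% in these data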;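 further: plate controls were negative control wells for no effect and 2.5 mM tranylcypromine positive control for full effect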
CYP2C9 act: human CYP2C9 activators, primary screen, biochemical, luminescence. Cytochrome P450 2C9 (Homo sapiens), P11712. recombinant CYP2C9, luciferin-H conversion; active compounds read high; factor 1 = untreated enzyme, 0 = blocked. activation factor at 5 µM. actives 1.4% (n = 96,000). AID 1024, 2008;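 active means activation factor of 2 or more for CYP2C9 at a 5 µM dose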;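 further: 0 = sulfaphenazole-blocked wells and 1 = vehicle-only wells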
The depositor's hits bear a star. In the library only some 27% were active in any assay of this set; here they are far more common.

Screening CN(c1ccc(C(=O)Nc2ccc3c(c2)OCCO3)cc1)S(C)(=O)=O returned Cav32 inh 0.17, CYP2C9 inhib 34, CYP2C19 act 0.6, CYP2C19 inh 38 and CYP2C9 act 0.7.
`COC(=O)C1=CN(c2cccc(C)c2)C=C(C(=O)OC)C1c1cc(OC)c(O)c([N+](=O)[O-])c1` gave Cav32 inh -3.8, CYP2C9 inhib 51*, CYP2C19 act 0.7, CYP2C19 inh 32 and CYP2C9 act 0.5.
Screening O=C(NC1CCS(=O)(=O)C1)C1CCCCN1S(=O)(=O)c1ccc(Cl)cc1 (configuration not stated) returned Cav32 inh 0.31, CYP2C9 inhib 91*, CYP2C19 act 0.8, CYP2C19 inh 21 and CYP2C9 act 0.1.
For CCOC(=O)c1c(C)c(C(=O)Nc2cc(OC)ccc2OC)c(C)n1CC the results were Cav32 inh -2.9, CYP2C9 inhib -26, CYP2C19 act 0.4, CYP2C19 inh 61* and CYP2C9 act 1.3.
CCCCn1c(=O)n(C)c(=O)c2c(C(F)(F)F)cc(-c3ccncc3)nc21 was read as Cav32 inh -1.2, CYP2C9 inhib 48, CYP2C19 act 0.3, CYP2C19 inh 73* and CYP2C9 act 0.5.
For CN(CC(=O)Nc1ccccc1C(=O)N1CCCC1)S(=O)(=O)c1ccc(Cl)cc1 the results were Cav32 inh 0.28, CYP2C9 inhib 45, CYP2C19 act 0.8, CYP2C19 inh 18 and CYP2C9 act 0.6.
Screening C=CCOC(=O)/C(=C/c1ccco1)NC(=O)/C=C/c1ccccc1 returned Cav32 inh -1, CYP2C9 inhib 73*, CYP2C19 act 0.2, CYP2C19 inh 77* and CYP2C9 act 0.3.
COC(=O)C(C(=O)Nc1ccccc1C)C1CCCC1 (configuration not stated) was read as Cav32 inh -0.22, CYP2C9 inhib 9, CYP2C19 act 0.4, CYP2C19 inh 64* and CYP2C9 act 0.9.
For COc1cc(/C=N/NC(=O)COc2ccc(Cl)cc2)ccc1OS(=O)(=O)c1ccc(C)cc1 the results were Cav32 inh -1.9, CYP2C9 inhib 64*, CYP2C19 act 0.6, CYP2C19 inh 37 and CYP2C9 act 0.4.
Screening Cc1ccc(S(=O)(=O)N2CCCC2)cc1S(=O)(=O)N1CCCC1 returned Cav32 inh 1.5, CYP2C9 inhib -16, CYP2C19 act 0.5, CYP2C19 inh 52* and CYP2C9 act 1.2.
For CCn1c(SCc2ccc(F)cc2)nnc1C1CCN(S(=O)(=O)c2ccc(OC)cc2)CC1 the results were Cav32 inh -2.3, CYP2C9 inhib -86, CYP2C19 act 0.8, CYP2C19 inh 17 and CYP2C9 act 1.9.
Cc1cc(OC(C)C)c2c(-c3ccccc3)cc(=O)oc2c1 was read as Cav32 inh 0.026, CYP2C9 inhib 80*, CYP2C19 act 0.6, CYP2C19 inh 43 and CYP2C9 act 0.2.
Screening COC(=O)c1cc2sccc2n1CC(=O)Nc1ccc(OC)c(OC)c1OC returned Cav32 inh 0.038, CYP2C9 inhib 88*, CYP2C19 act 0.1, CYP2C19 inh 91* and CYP2C9 act 0.1.
For Cc1nc(NC(=O)c2cc3c(s2)CCCCC3)sc1C(=O)N(C)C the results were Cav32 inh 0.091, CYP2C9 inhib 56*, CYP2C19 act 0.7, CYP2C19 inh 34 and CYP2C9 act 0.4.
`CCC(=O)Nc1nnc(Sc2ccc(N(C)C)cc2)s1` gave CYP2C9 inhib -38, CYP2C19 act 0, CYP2C19 inh 96* and CYP2C9 act 1.4.
Screening OC(c1ccccc1)C1CN(Cc2ccccc2)CCC1(O)c1ccccc1 (configuration not stated) returned Cav32 inh -2, CYP2C9 inhib 15, CYP2C19 act 0.3, CYP2C19 inh 67* and CYP2C9 act 0.9.
Screening Oc1ccc(/C=C/c2nc(-c3ccccc3O)n(-c3ccccc3)n2)cc1 returned Cav32 inh -0.2, CYP2C9 inhib 49, CYP2C19 act 1.1, CYP2C19 inh -15 and CYP2C9 act 0.5.
`CCc1ccccc1NC(=O)CSc1nnc(-c2ccco2)n1N` gave Cav32 inh 0.057, CYP2C9 inhib -10, CYP2C19 act 0.4, CYP2C19 inh 56* and CYP2C9 act 1.1.
For CCCCNCC(=O)Nc1ccc(NC(=O)CNCCCC)cc1 the results were Cav32 inh 0.13, CYP2C9 inhib 13, CYP2C19 act 1, CYP2C19 inh 1 and CYP2C9 act 0.9.
O=C(Cn1nc(-c2ccccc2)c2ccccc2c1=O)Nc1ccccn1 was read as Cav32 inh -1.3, CYP2C9 inhib 36, CYP2C19 act 0.9, CYP2C19 inh 14 and CYP2C9 act 0.6.
Screening CCS(=O)(=O)N1CCC(C(=O)NCc2cc(OC)ccc2OC)CC1 returned Cav32 inh 0.46, CYP2C9 inhib -78, CYP2C19 act 0.9, CYP2C19 inh 13 and CYP2C9 act 1.8.
Cc1c(NC(=O)c2ccccc2N(C)S(=O)(=O)c2ccccc2)c(=O)n(-c2ccccc2)n1C was read as Cav32 inh -0.25, CYP2C9 inhib 46, CYP2C19 act 0.8, CYP2C19 inh 24 and CYP2C9 act 0.5.
For COCCn1c(SCC(=O)Nc2cccc(C)c2)nnc1C(C)C the results were Cav32 inh 0.75, CYP2C9 inhib -10, CYP2C19 act 0.3, CYP2C19 inh 68* and CYP2C9 act 1.1.
`Cc1cccc(/N=C/c2c(O)c3ccccc3oc2=O)n1` gave Cav32 inh 1.2, CYP2C9 inhib -2, CYP2C19 act 0.8, CYP2C19 inh 16 and CYP2C9 act 1.
Screening CCn1c(-c2ccc(C)cc2)n[nH]c1=S returned Cav32 inh -0.095, CYP2C9 inhib 32, CYP2C19 act 0.6, CYP2C19 inh 45 and CYP2C9 act 0.7.
`Cc1nc2ncnn2c(C)c1Cc1ccccc1Cl` gave Cav32 inh 0.27, CYP2C9 inhib 4, CYP2C19 act 0.1, CYP2C19 inh 87* and CYP2C9 act 1.
Screening COc1ccc(-c2nnc(-c3ccc(OCC(C)C)cc3)o2)cc1 returned Cav32 inh -0.41, CYP2C9 inhib 19, CYP2C19 act 1, CYP2C19 inh -2 and CYP2C9 act 0.8.
For c1ccc(Cn2nnnc2-c2ccco2)cc1 the results were Cav32 inh -0.73, CYP2C9 inhib 16, CYP2C19 act 0.5, CYP2C19 inh 45 and CYP2C9 act 0.8.
For O=C(Nc1cccc(C(F)(F)F)c1)c1ccc2nc(N3C(=O)CCC3=O)sc2c1 the results were Cav32 inh 0.76, CYP2C9 inhib -9, CYP2C19 act 0.9, CYP2C19 inh 12 and CYP2C9 act 1.1.
Cc1cc(=O)oc(C)c1C(=O)NCCN1CCOCC1 was read as Cav32 inh -0.1, CYP2C9 inhib 2, CYP2C19 act 0.8, CYP2C19 inh 16 and CYP2C9 act 1.
